Source: the antibiotic and cytotoxicity screens of Wong et al. (2023)
Among all 39,000 compounds or so, about 500 (1.3%) were called active. What follows is part of a selection rich in actives, with near analogues and random picks from the rest.

test system: S. aureus RN4220; experiment: growth inhibition call (relative growth <= 0.2); settings: 50 µM

SMILES	growth inhibition call
C[C@@H]1CCCCO[C@@H](CN(C)C(=O)C2CCCCC2)[C@@H](C)CN([C@H](C)CO)C(=O)c2cc(NC(=O)C3CCCCC3)ccc2O1	inactive
COc1ccc(NC(=O)N(C)C[C@H]2OCCCC[C@H](C)Oc3ccc(NC(=O)c4ccncc4)cc3C(=O)N([C@@H](C)CO)C[C@@H]2C)cc1	inactive
COCCCOc1cc(C[C@@H](C[C@H](N)[C@@H](O)C[C@H](C(=O)NCC(C)(C)C(N)=O)C(C)C)C(C)C)ccc1OC	inactive
COc1ccc(C#Cc2ccc3c(c2)[C@@]2(C(=O)N3C(=O)N[C@@H](C)c3ccccc3)[C@H](c3ccc(OCCO)cc3)N3[C@H](c4ccccc4)[C@H](c4ccccc4)OC(=O)[C@H]3[C@@H]2C(=O)O)cc1	inactive
C[C@@H]1CN([C@H](C)CO)C(=O)c2cccc(NC(=O)C3CCCCC3)c2O[C@@H]1CN(C)C(=O)Nc1ccc(C(F)(F)F)cc1	active
Cc1noc(C)c1S(=O)(=O)N(C)C[C@H]1Oc2ccc(NC(=O)CCC(F)(F)F)cc2CC(=O)N([C@H](C)CO)C[C@H]1C	inactive
C[C@@H]1CN([C@H](C)CO)C(=O)c2cc(NC(=O)Nc3cccc4ccccc34)ccc2O[C@H]1CN(C)S(=O)(=O)c1ccccc1	inactive
C=C[C@]1(C)C[C@@H](OC(=O)CS[C@@H]2C[C@H]3CC[C@@H](C2)N3C)[C@]2(C)[C@H](C)CC[C@]3(CCC(=O)[C@H]32)[C@@H](C)[C@@H]1O	active
C[C@@H]1CN([C@@H](C)CO)C(=O)c2cc(NS(=O)(=O)c3cn(C)cn3)ccc2O[C@@H](C)CCCCO[C@@H]1CN(C)C(=O)Nc1ccc(C(F)(F)F)cc1	active
CCCN1C[C@H](C)[C@@H](O)[C@](C)(O)[C@@H](CC)OC(=O)[C@H](C)[C@@H](O[C@H]2C[C@@](C)(OC)[C@@H](O)[C@H](C)O2)[C@H](C)[C@@H](O[C@@H]2O[C@H](C)C[C@H](N(C)C)[C@H]2O)[C@](C)(O)C[C@H]1C	active
CCCCOC(=O)[C@@H](N)CCC(=O)O	inactive
C[C@H](O)C#Cc1cnc2c(c1)C(=O)N([C@@H](C)CO)C[C@H](C)[C@@H](CN(C)Cc1cncnc1)O2	inactive
C[C@@H]1CN([C@@H](C)CO)C(=O)c2cccc(NC(=O)C3CCCCC3)c2O[C@@H]1CN(C)C(=O)Nc1ccc(C(F)(F)F)cc1	active
Clc1ccc(C(Cn2ccnc2)OCc2ccsc2Cl)c(Cl)c1 (stereo not drawn)	active
CC(=O)O	inactive
C[C@H](O)C#Cc1cnc2c(c1)C(=O)N([C@H](C)CO)C[C@H](C)[C@@H](CN(C)C(=O)Nc1ccc(C(F)(F)F)cc1)O2	inactive
CC(C)NC(=O)N(C)C[C@@H]1Oc2ccc(NC(=O)CCN3CCOCC3)cc2C(=O)N([C@H](C)CO)C[C@@H]1C	inactive
C[C@H](CO)N1C[C@H](C)[C@H](CN(C)C(=O)Nc2ccc(C(F)(F)F)cc2)Oc2c(NS(C)(=O)=O)cccc2C1=O	inactive
CC[C@@H](C)NCCCCOc1ccc(Cl)cc1C(C)(C)C	active
C[C@H](CO)N1C[C@H](C)[C@H](CN(C)Cc2ccc3c(c2)OCO3)OCCCC[C@H](C)Oc2ccc(NC(=O)CCC(F)(F)F)cc2C1=O	inactive
O=C1CN(/N=C/c2ccc([N+](=O)[O-])o2)C(=O)N1	active
Cc1noc(C)c1NC(=O)Nc1ccc2c(c1)C(=O)N([C@H](C)CO)C[C@@H](C)[C@@H](CN(C)S(=O)(=O)c1ccc(Cl)cc1)OCCCC[C@H](C)O2	inactive
COC(=O)CC1C(C)(C)C(OC(C)=O)C2CC3=C4CC(=O)OC(c5ccoc5)C4(C)CCC3C1(C)C2=O (stereo not drawn)	inactive

SMILES	growth inhibition call
COc1ccc(S(=O)(=O)N(C)C[C@@H]2OCCCC[C@@H](C)Oc3ccc(NC(=O)NC4CCCCC4)cc3C(=O)N([C@H](C)CO)C[C@H]2C)cc1	inactive
C[C@@H]1CN([C@@H](C)CO)C(=O)c2cccc(NC(=O)C3CCOCC3)c2O[C@H]1CN(C)Cc1ccc(C(=O)O)cc1	inactive
COc1ccc2c3c([nH]c2c1)[C@@H](CO)N(C[C@]13CCN(CC1)CC1CCCC1)C(=O)Nc1cccc(c1)F	inactive
O=S1(=O)OC(c2ccc(O)cc2)(c2ccc(O)cc2)c2ccccc21	inactive
Cn1cnc(CCNC(=O)C[C@H]2CC[C@H]3[C@@H](COC[C@@H](O)CN3C(=O)Nc3ccc(C(F)(F)F)cc3)O2)c1	active
CC(C)(C)C1CCC(OC[C@@H](O)CN2CCC(CN3C(=O)c4cccc5cccc(c45)C3=O)CC2)CC1 (stereo partly drawn)	active
S=c1ccss1	active
CCCC1CC(C(=O)NC(C(C)Cl)C2OC(SC)C(O)C(O)C2O)N(C)C1.Cl (stereo not drawn)	active
C[C@H]1CN([C@@H](C)CO)C(=O)Cc2cc(NC(=O)CCN3CCOCC3)ccc2O[C@H]1CN(C)Cc1ccccc1	inactive
CO[C@@H]1[C@@H](O[C@@H]2O[C@H](C)[C@@H](O[C@H]3C[C@@](C)(O)[C@@H](O)[C@H](C)O3)[C@H](N(C)C)[C@H]2O)[C@@H](CC=O)C[C@@H](C)[C@@H](O[C@H]2CC[C@H](N(C)C)[C@@H](C)O2)/C=C/C=C/C[C@@H](C)OC(=O)C[C@H]1O	active
CCCN(C)C[C@@H]1OCCCC[C@@H](C)Oc2ccc(NC(=O)Nc3ccc(F)cc3)cc2C(=O)N([C@H](C)CO)C[C@H]1C	inactive
O=c1[nH]c(=O)c2ccccc2[nH]1	inactive
COc1ccc(NC(=O)Nc2ccc3c(c2)C(=O)N([C@@H](C)CO)C[C@@H](C)[C@@H](CN(C)C(=O)CCC(F)(F)F)OCCCC[C@@H](C)O3)cc1	inactive
C=CCOC(=O)[C@@H]1[C@H]2C(=O)O[C@H](c3ccccc3)[C@H](c3ccccc3)N2[C@H](c2ccc(OCCOC(=O)[C@@H]3C[C@@H]4C(=O)N[C@@H](Cc5ccccc5)C(=O)N4[C@@H]3c3ccc(O)cc3)cc2)[C@@]12C(=O)Nc1ccccc12	inactive
Cc1cc(=O)n2nc(CC(=O)NCCCn3c(C)cccc3=O)nc2[nH]1	inactive
O=C(Nc1cc(C(F)(F)F)cc(C(F)(F)F)c1)Nc1cnn(-c2ccc([N+](=O)[O-])cc2)c1C(F)(F)F	inactive
CN[C@@H]1[C@H](O[C@H]2[C@H](O[C@H]3[C@H](O)[C@@H](O)[C@H](NC(=N)N)[C@@H](O)[C@@H]3NC(=N)N)O[C@@H](C)[C@]2(O)C=O)O[C@@H](CO)[C@H](O)[C@H]1O	inactive
COc1ccc2c3c([nH]c2c1)[C@H](CO)N(C[C@]13CCN(CC1)CC1CCCCC1)C(=O)Nc1cccc(c1)F	inactive
C[C@@H]1CN([C@H](C)CO)C(=O)c2cc(NC(=O)C3CCCCC3)ccc2O[C@@H](C)CCCCO[C@@H]1CN(C)C(=O)Nc1ccccc1	inactive
NCCNC(=O)c1nc(-c2ccc(Br)o2)no1	inactive
C[C@H]1CN([C@@H](C)CO)S(=O)(=O)c2ccc(C#CC(C)(C)O)cc2O[C@H]1CN(C)Cc1ccc(F)cc1	inactive
COc1ccc(S(=O)(=O)N(C)C[C@@H]2Oc3ccc(NC(=O)c4ccncc4)cc3C(=O)N([C@H](C)CO)C[C@@H]2C)cc1	inactive
C[C@@H]1CCCCO[C@@H](CN(C)Cc2ccncc2)[C@H](C)CN([C@H](C)CO)C(=O)c2cc(NC(=O)NC3CCCCC3)ccc2O1	inactive

SMILES	growth inhibition call
C[C@H](CO)N1C[C@H](C)[C@@H](CN(C)Cc2ccc(Oc3ccccc3)cc2)Oc2ccc(NC(=O)c3ccncc3)cc2C1=O	inactive
C[C@H]1CCCCO[C@@H](CN(C)C(=O)Cc2ccccc2)[C@@H](C)CN([C@@H](C)CO)C(=O)c2cc(NS(=O)(=O)c3ccc(F)cc3)ccc2O1	inactive
C[C@H](CO)N1C[C@H](C)[C@H](CN(C)C(=O)Nc2ccccc2)OCCCC[C@H](C)Oc2ccc(NC(=O)Nc3ccc(F)cc3)cc2C1=O	inactive
COc1ccc2c3c([nH]c2c1)[C@@H](CO)N(Cc1ccc(cc1)Cl)C[C@]13CCN(CCc2ccccc2)CC1	active
COc1ccc(S(=O)(=O)N(C)C[C@H]2OCCCC[C@@H](C)Oc3ccc(NC(=O)Nc4c(C)noc4C)cc3C(=O)N([C@@H](C)CO)C[C@@H]2C)cc1	inactive
COc1cccc(CNC(=O)C[C@@H]2C=C[C@@H](NC(=O)C3CCOCC3)[C@H](CO)O2)c1	inactive
NC(Cc1c[nH]c2ccccc12)C(=O)O (stereo not drawn)	inactive
CO[C@@H]1CN(C)C(=O)c2ccc(NC(=O)Nc3cccc(F)c3)cc2OC[C@H](C)N(C(=O)Nc2c(C)noc2C)C[C@H]1C	inactive
C[C@@H]1CN([C@@H](C)CO)C(=O)Cc2cc(NC(=O)CCN3CCOCC3)ccc2O[C@@H]1CN(C)S(=O)(=O)c1ccc(Cl)cc1	inactive
C[C@H]1c2cccc(O)c2C(=O)C2=C(O)[C@]3(O)C(=O)[C@@H](C(N)=O)C(=O)[C@@H](N(C)C)[C@@H]3[C@@H](O)[C@@H]21	active
COc1ccc(NC(=O)N(C)C[C@@H]2OCCCC[C@H](C)Oc3ccc(NS(=O)(=O)c4ccc(C)cc4)cc3C(=O)N([C@H](C)CO)C[C@H]2C)cc1	inactive
CO[C@H]1C[C@H](O[C@@H]2/C(C)=C/C[C@@H]3C[C@@H](C[C@]4(CC[C@H](C)[C@@H](C5CCCCC5)O4)O3)OC(=O)[C@@H]3C=C(C)/C(=N/O)[C@H]4OC/C(=C\C=C\[C@@H]2C)[C@]43O)O[C@@H](C)[C@@H]1O	active
CC(C)(C)[S@@+]([O-])N1Cc2cc(C(=O)NCc3ccc4c(c3)OCO4)nc(-c3ccc(-c4ccc(C#N)cc4)cc3)c2[C@H]1CCO	inactive
NC(=O)N1C(=O)[C@H]2[C@H](C1=O)[C@H]1C=C(CCCO)[C@@H]2[C@H](c2cccs2)N1Cc1cc2c(cc1Br)OCO2	inactive
COc1ccc([C@@H](NC(=O)C2CCN(CCOc3ccc(Cl)cc3Cl)CC2)c2ccco2)cc1	inactive
Cc1noc(C)c1S(=O)(=O)Nc1ccc2c(c1)C(=O)N([C@H](C)CO)C[C@H](C)[C@H](CN(C)S(=O)(=O)c1ccc(F)cc1)O2	inactive
OCc1c[nH]c2ccccc12	inactive
CCn1cc(C(=O)O)c(=O)c2cc(F)c(N3CCNC(C)C3)c(F)c21.Cl (stereo not drawn)	active
O=C(NN=Cc1ccc([N+](=O)[O-])o1)c1ccc(O)cc1	inactive
C[C@H]1CN([C@@H](C)CO)C(=O)c2cc(NC(=O)C3CCCCC3)ccc2O[C@H]1CN(C)Cc1ccc(Cl)c(Cl)c1	inactive
COc1ccc(NC(=O)Nc2ccc3c(c2)C(=O)N([C@@H](C)CO)C[C@@H](C)[C@@H](CN(C)Cc2ccc(Oc4ccccc4)cc2)O3)cc1	inactive
C[C@@H]1CN([C@@H](C)CO)C(=O)c2cccc(NC(=O)Nc3ccc(F)cc3)c2O[C@H]1CN(C)C(=O)Nc1ccc(C(F)(F)F)cc1	inactive
